This note sets out measurements from PubChem BioAssay (Tox21).

Where “and” joins values, the source holds several entries; their conditions need not be identical. Equal values may be shown once. Results filed as inconclusive are left out. The source holds several records for some structures; these can differ, active in one and inactive in another. Calls of active or inactive are those of the source. The call rests on the fitted dose curve; in most records, active means well fitted curve in the direction sought with a large enough effect in the repeat runs; inconclusive means weak or mixed curves; inactive means no such curve, though single readings can be large; an effect the other way counts as inactive or inconclusive.

The target in assay [1] is Cytochrome P450 1A2 (Homo sapiens) (UniProt P05177). Briefly: Cytochrome P450 Family 1 Subfamily A Member 2 (CYP1A2) small molecule antagonists: luciferase reporter qHTS assay (AID 1671199). Further: potency means the concentration at half of the fitted maximal effect. An outline of the steps: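 Steps: enzyme-substrate mix dispensed; test compounds and furafylline control pinned in; 10 min room temperature; NADPH regeneration solution added, 1 h; reaction stopped with luciferin detection reagent; luminescence read after 20 min.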
Sequence of Cytochrome P450 1A2 (Homo sapiens) (P05177 whole entry, looked up): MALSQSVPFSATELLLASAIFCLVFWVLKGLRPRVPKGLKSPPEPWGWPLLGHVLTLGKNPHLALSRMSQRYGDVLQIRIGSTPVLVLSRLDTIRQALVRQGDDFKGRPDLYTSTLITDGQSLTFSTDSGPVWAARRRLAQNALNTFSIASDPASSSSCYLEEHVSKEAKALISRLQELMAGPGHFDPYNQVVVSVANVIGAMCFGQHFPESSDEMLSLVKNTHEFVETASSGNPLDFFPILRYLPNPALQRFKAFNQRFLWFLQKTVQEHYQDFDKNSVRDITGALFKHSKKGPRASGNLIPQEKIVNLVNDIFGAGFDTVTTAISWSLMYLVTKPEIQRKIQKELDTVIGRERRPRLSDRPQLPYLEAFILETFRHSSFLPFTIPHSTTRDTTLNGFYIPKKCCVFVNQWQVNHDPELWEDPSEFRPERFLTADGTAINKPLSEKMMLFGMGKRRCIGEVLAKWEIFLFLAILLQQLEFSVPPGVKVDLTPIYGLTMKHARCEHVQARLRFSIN

Assay [2] has as its target Cytochrome P450 2C9 (Homo sapiens) (UniProt P11712). Briefly: Cytochrome P450 Family 2 Subfamily C Member 9 (CYP2C9) small molecule antagonists: luciferase reporter qHTS assay (AID 1671198). Further: series mostly up to about 120 µM. In a few lines:
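CYP2C9 activity was measured with a P450-Glo proluciferin substrate. Enzyme–substrate mix was held with compound for 10 min at room temperature, then NADPH regeneration solution was added for 1 h at 37C. Luciferin product was read as luminescence.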

Assay [3] concerns the target Voltage-gated inwardly rectifying potassium channel KCNH2 (Homo sapiens) (UniProt Q12809). Kind of assay: Human Ether-a-go-go-Related Gene (hERG) channel small molecule antagonists: fluorescence cell-based qHTS assay (AID 1671200).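 Further: hERG-expressing U2OS cells given a thallium stimulus after FluxOR II dye loading; series mostly up to about 77 µM.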 An outline of the steps: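 Fluorescence at 540 nm emission (480 nm excitation) was recorded kinetically for 2 min at 1-second intervals once the thallium-containing stimulus reached cells previously loaded with FluxOR II dye.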

Assay [4] concerns the target Cytochrome P450 3A4 (Homo sapiens) (UniProt P08684). Kind of assay: Cytochrome P450 Family 3 Subfamily A Member 4 (CYP3A4) small molecule antagonists: luciferase reporter qHTS assay (AID 1671201). Further: series mostly up to about 120 µM. In a few lines: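 qHTS, 1536-well. CYP3A4 + proluciferin substrate, cpd 10 min RT → NADPH regen 1 h RT → detection reagent 20 min → luminescence (RLU). Ketoconazole positive control.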
Further: nearly all actives have a fitted effect of over 50% in size.

Sequence of Cytochrome P450 2C9 (Homo sapiens) (P11712 whole entry, looked up): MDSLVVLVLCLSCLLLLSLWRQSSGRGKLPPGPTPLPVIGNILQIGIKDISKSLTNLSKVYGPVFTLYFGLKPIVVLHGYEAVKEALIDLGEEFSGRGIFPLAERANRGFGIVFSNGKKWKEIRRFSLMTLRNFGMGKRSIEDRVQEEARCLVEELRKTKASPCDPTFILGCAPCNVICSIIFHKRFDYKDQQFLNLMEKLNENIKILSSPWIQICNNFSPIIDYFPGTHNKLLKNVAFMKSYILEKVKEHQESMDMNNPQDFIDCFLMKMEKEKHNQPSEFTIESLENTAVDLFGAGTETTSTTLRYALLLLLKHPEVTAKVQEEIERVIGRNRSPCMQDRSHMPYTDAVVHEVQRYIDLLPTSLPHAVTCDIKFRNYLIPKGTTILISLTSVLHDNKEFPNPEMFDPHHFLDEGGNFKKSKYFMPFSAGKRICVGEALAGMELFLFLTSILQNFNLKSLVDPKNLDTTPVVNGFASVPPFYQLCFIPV
Sequence of Voltage-gated inwardly rectifying potassium channel KCNH2 (Homo sapiens) (Q12809 whole entry, looked up): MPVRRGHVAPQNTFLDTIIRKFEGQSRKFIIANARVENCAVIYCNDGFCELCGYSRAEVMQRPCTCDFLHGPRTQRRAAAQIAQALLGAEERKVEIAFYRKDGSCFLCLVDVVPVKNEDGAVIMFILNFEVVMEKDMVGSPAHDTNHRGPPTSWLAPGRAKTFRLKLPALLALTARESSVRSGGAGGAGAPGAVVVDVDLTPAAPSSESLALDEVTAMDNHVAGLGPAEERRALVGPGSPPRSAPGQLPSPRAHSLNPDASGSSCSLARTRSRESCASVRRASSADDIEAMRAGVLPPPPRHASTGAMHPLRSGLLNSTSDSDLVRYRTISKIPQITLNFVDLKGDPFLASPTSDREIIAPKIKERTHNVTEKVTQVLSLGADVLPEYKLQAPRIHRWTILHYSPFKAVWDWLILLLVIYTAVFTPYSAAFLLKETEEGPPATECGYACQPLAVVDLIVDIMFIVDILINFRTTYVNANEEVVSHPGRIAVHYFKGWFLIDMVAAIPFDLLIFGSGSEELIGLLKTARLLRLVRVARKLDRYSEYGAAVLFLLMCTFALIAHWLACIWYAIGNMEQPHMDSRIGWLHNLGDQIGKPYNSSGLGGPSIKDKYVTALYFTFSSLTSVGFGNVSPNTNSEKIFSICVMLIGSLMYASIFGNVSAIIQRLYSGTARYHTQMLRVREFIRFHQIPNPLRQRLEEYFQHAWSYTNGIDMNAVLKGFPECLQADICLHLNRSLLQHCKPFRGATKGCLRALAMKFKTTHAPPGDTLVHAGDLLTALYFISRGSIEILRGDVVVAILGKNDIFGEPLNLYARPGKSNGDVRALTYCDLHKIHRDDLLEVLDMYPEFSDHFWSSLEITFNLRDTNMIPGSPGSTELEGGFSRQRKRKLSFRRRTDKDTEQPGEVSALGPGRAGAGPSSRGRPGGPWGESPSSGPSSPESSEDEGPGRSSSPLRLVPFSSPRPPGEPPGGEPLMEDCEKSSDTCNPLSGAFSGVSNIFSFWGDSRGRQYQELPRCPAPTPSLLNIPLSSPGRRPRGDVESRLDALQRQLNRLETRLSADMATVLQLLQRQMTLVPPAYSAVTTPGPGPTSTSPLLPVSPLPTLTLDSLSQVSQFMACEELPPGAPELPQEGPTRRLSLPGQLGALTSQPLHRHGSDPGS
Sequence of Cytochrome P450 3A4 (Homo sapiens) (P08684 whole entry, looked up): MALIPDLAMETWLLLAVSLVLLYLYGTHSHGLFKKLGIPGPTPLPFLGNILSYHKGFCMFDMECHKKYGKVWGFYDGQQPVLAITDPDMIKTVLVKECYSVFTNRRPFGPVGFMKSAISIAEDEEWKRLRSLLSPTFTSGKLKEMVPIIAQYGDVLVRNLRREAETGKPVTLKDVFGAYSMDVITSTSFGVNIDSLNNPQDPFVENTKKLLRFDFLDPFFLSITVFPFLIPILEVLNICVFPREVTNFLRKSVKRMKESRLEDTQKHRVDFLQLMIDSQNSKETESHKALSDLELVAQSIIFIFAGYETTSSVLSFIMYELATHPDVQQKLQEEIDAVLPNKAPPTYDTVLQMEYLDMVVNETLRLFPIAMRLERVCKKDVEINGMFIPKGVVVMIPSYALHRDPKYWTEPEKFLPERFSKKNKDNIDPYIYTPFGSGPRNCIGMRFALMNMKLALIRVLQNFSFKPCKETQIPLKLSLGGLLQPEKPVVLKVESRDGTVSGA

As for `CCCCCCCCCCCCCCCCn1cc[n+](C)c1`, in assay [1], the Potency was 36.4 µM (active) and inactive and 71.2 µM (active).

In the case of `O=[N+]([O-])c1ccccc1O`, the Potency result in assay [2], in assay [3] and in assay [4] was “inactive” in each case.

Turning to `C[C@]12CCC(=O)C=C1CC[C@@H]1[C@@H]2CC[C@]2(C)C(=O)CC[C@@H]12`, the Potency result in assay [1], in assay [3] and in assay [4] was “inactive” in each case.

Regarding `CC(=O)O`, the Potency entry in assay [3] was “inactive”.

For `CCC[N+]1(C)CCCC1`, the Potency entry in assay [2], in assay [1], in assay [3] and in assay [4] was “inactive” each time.
